In the library only some 11% were active in any assay of this set; here they are far more common.
HP1b chromo inh – HTS for Inhibitors of HP1-beta Chromodomain Interactions with Methylated Histone Tails | Chromobox protein homolog 1 (Homo sapiens), P83916 | AlphaScreen HP1-beta / biotin-H3K9me3 peptide binding | Potency, µM (series often up to 114 µM), without a hit: top-dose activity change, negative = inhibition, most hits filed as inhibitors | 390,000 compounds, 0.56% hits | AID 540317, 2011; note: nearly all actives have a fitted effect of over 70% in size
Target sequence (P83916 whole entry, looked up): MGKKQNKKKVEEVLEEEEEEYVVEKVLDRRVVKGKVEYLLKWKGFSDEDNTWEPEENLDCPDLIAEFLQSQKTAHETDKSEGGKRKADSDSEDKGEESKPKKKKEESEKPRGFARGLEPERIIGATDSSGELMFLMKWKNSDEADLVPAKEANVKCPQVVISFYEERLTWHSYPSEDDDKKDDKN
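AlphaScreen: HP1-beta (50 nM) preformed 30 min with biotin-H3(1-18)K9me3 peptide (50 nM) in PBS pH 7.4, 0.01% Tween-20. Compound added for 30 min at RT, then streptavidin donor/nickel chelate acceptor beads (10 ug/mL) for 30 min.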
JMJD2A Tudor inh – qHTS Assay for Inhibitors of JMJD2A-Tudor Domain. AlphaScreen JMJD2A-Tudor / H3K4me3 peptide binding. 390,000 compounds, 4.4% hits. Potency, µM (titrated, usually from 114 µM), for inactives: at the top dose activity change, negative = inhibition, usual class: inhibitors. AID 504339, 2011; note: % is set by controls: 0 for no effect and ±100 for the full control effect; nearly all actives have a fitted effect of over 50% in size
PLK1 PBD inh – qHTS for Inhibitors of PLK1-PDB (polo-like kinase 1 - polo-box domain): Primary Screen; Serine/threonine-protein kinase PLK1 (Homo sapiens), P53350; Plk1 PBD binding of FITC phosphopeptide, fluorescence polarization; Potency, µM, for the others: max response, negative = inhibition, hits mostly inhibitors; 360,000 compounds, 2.8% hits; note: series mostly up to about 57 µM; % is set by controls: 0 for no effect and ±100 for the full control effect; nearly all actives have a fitted effect of over 65% in size
BAZ2B inh – qHTS Assay for Inhibitors of BAZ2B; Bromodomain adjacent to zinc finger domain protein 2B (Homo sapiens), Q9UIF8; AlphaScreen BAZ2B-H3K14Ac peptide displacement; Potency, µM (titrated, usually from 114 µM), inactives show at the top dose activity change, negative = inhibition, most hits filed as inhibitors; 360,000 compounds, 4.4% hits; AID 504333, 2011; note: % is set by controls: 0 for no effect and ±100 for the full control effect; nearly all actives have a fitted effect of over 60% in size
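AlphaScreen displacement of biotin-H3(5-23)K14Ac peptide (50 nM final) from BAZ2B (50 nM final) in PBS pH 7.4, 0.01% Tween-20; complex preformed 30 min RT, then compounds (top 110 uM) 30 min RT, beads 20 min dark.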
VDR inh – Inhibitors of the vitamin D receptor (VDR): qHTS. VDR-SRC2-3 peptide fluorescence polarization, 2 h. Potency, µM, for inactives: max response, negative = inhibition, most hits filed as inhibitors. 400,000 compounds, 0.93% hits; note: % is set by controls: 0 for no effect and ±100 for the full control effect
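Measured by FP: displacement of SRC2-3 coactivator peptide from VDR by library compounds, following a two-hour ambient incubation.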
G9a block – qHTS Assay for Inhibitors of Histone Lysine Methyltransferase G9a | Histone-lysine N-methyltransferase EHMT2 (Homo sapiens), Q96KQ7 | G9a H3K9 monomethylation, AlphaScreen, 2 h | Potency, µM (top dose mostly 102 µM), without a hit: top-dose activity, negative = inhibition, usual class: inhibitors | 350,000 compounds, 8.8% hits; note: % is set by controls: 0 for no effect and ±100 for the full control effect; nearly all actives have a fitted effect of over 75% in size
Target sequence (Q96KQ7 913-1193 limits assumed): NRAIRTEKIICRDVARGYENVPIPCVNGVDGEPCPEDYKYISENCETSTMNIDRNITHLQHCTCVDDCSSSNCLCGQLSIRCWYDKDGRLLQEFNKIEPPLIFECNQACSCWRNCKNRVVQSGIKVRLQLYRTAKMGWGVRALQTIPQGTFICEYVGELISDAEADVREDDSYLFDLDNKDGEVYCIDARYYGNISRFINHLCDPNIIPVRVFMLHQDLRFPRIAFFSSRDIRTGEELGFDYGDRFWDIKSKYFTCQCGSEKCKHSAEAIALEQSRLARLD
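AlphaScreen read-out: biotin-H3K9 peptide (500 nM) methylation by 20 nM enzyme with 20 uM SAM, 2 h at room temperature after 15 min compound preincubation; anti-monomethyl H3K9 antibody plus donor/acceptor beads, 10 min dark.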
* marks the source's active call; other numbers are inactive results; [ ] = dose if it differs, or a comment. Calls come from the whole dose curve; as a rule, active = well fitted curve in the direction sought with a large enough effect; inconclusive = small, poorly fitted or top-dose-only effect, or another doubt; inactive = no such curve, though single readings can be large; an effect the other way counts as inactive or inconclusive. Potency is the fitted concentration of half-maximal effect.

COc1ccc(CC(C)Nc2cccc(SC)c2)cc1 (stereo unspecified) was read as HP1b chromo inh 27%, JMJD2A Tudor inh -17%, PLK1 PBD inh -1%, BAZ2B inh -39%, VDR inh -11% and G9a block inconclusive.
`CCOC(=O)c1ccc(N2C(=O)CC(NC3CCN(C(=O)c4ccc(F)cc4)CC3)C2=O)cc1` (stereo unspecified) gave HP1b chromo inh 36%, JMJD2A Tudor inh -1%, PLK1 PBD inh 2%, BAZ2B inh 8%, VDR inh 10% and G9a block 45µM*.
`CCOc1ccc(CCNC(=O)c2nccnc2C(=O)O)cc1OCC` gave HP1b chromo inh 20%, JMJD2A Tudor inh -2%, PLK1 PBD inh 1%, BAZ2B inh inconclusive, VDR inh -4% and G9a block 50µM*.
Screening CCCCN1CCc2nc(N3CCN(C)CC3)ncc2C1 returned HP1b chromo inh 46%, JMJD2A Tudor inh -8%, BAZ2B inh -35%, VDR inh 1% and G9a block inconclusive.
Screening COc1ccc(C(=O)NC(CCSC)C(=O)N2CCCCCC2)cc1 (stereo unspecified) returned HP1b chromo inh 43%, JMJD2A Tudor inh -5%, PLK1 PBD inh 0%, BAZ2B inh -2%, VDR inh -14% and G9a block 14%.
CC(C)(C)[C@H]1COC(=O)CC/C=C\C[C@@H](CC(=O)N(CCO)Cc2ccccc2)C(=O)N1 was read as HP1b chromo inh 41%, JMJD2A Tudor inh 6%, PLK1 PBD inh -3% and VDR inh 8%.
Cc1ccc(NC(=O)CN(C)C(=O)c2cc(-c3ccco3)nc3ccccc23)cc1 was read as HP1b chromo inh 50µM*, JMJD2A Tudor inh 20µM*, PLK1 PBD inh inconclusive, BAZ2B inh 45µM*, VDR inh inconclusive and G9a block 32µM*.
Cc1ccc(CNC(=O)[C@H]2C[C@@H]2[C@H](NP(=O)(c2ccccc2)c2ccccc2)c2ccccc2)o1 was read as HP1b chromo inh 30%, JMJD2A Tudor inh -11%, PLK1 PBD inh -4%, BAZ2B inh inconclusive, VDR inh 4% and G9a block 50µM*.
For CN1CCC(N(C)C(=S)NC(=O)c2cc(-c3cccc(Br)c3)nc3ccccc23)CC1 the results were HP1b chromo inh -11%, JMJD2A Tudor inh 13µM*, PLK1 PBD inh 21µM*, BAZ2B inh inconclusive, VDR inh -28% and G9a block inconclusive.
COc1ccc(N2CCN(Cc3nnc(-c4cccc(Br)c4)o3)CC2)cc1 was read as HP1b chromo inh inconclusive, JMJD2A Tudor inh 79µM*, BAZ2B inh 45µM*, VDR inh -9% and G9a block 11µM*.
Screening O=C(NC1CCC(O)CC1)c1cccc2cccnc12 (stereo unspecified) returned HP1b chromo inh 10%, JMJD2A Tudor inh -18%, PLK1 PBD inh -7%, BAZ2B inh -1%, VDR inh -7% and G9a block 12%.
COCCCN1C(=O)C(=O)/C(=C(/O)c2ccc(C)cc2)C1/C=C/c1ccccc1 (stereo unspecified) was read as HP1b chromo inh -2%, JMJD2A Tudor inh -9%, PLK1 PBD inh 4%, BAZ2B inh -19%, VDR inh 31% and G9a block 45µM*.
`C#CCOCCOCCOCCNc1nc(N2CCN(C(=O)Cn3cc(CCO)nn3)CC2)nc(N2CCN(C(=O)[C@H](C(C)C)n3cc(CCO)nn3)CC2)n1` gave HP1b chromo inh 11%, JMJD2A Tudor inh -18%, PLK1 PBD inh -7%, BAZ2B inh inconclusive, VDR inh 0% and G9a block 45µM*.
Screening CCOC(=O)c1ccc(NC(=O)CCc2c(C)nc3c(c(C)nn3C(C)(C)C)c2C)cc1 returned HP1b chromo inh 42%, JMJD2A Tudor inh -7%, BAZ2B inh -1%, VDR inh 5% and G9a block 10%[59 µM].
For CCn1c(=O)c2cc(C(=O)NCc3cc(OC)ccc3OC)sc2c2ccccc21 the results were HP1b chromo inh 46%, JMJD2A Tudor inh -22%, BAZ2B inh -19%, VDR inh -9% and G9a block -3%[59 µM].
